For 40 compounds, outcome and AC50 results are on record in PubChem BioAssay (EPA / NIEHS).

Active and inactive are the calls of the source. How the source made its calls: active means hit-call score of the fitted dose curve at least 0.9, where 1 is the maximum; inactive means score below 0.9.

The assay is described as follows: APR_HepG2_MitoMass_24hr: Apredica 24-hour HepG2 Assay for Mitochondrial Mass (AID 2282912). As to conditions: high-content imaging, actives raise or lower the signal. The procedure: APR_HepG2_24hr is a cell-based, multiplexed-readout assay that uses HepG2, a human liver cell line, with measurements taken at 24 hours after chemical dosing in a 384-well plate.APR_HepG2_MitoMass_24hr is one of 10 assay component(s) measured or calculated from the APR_HepG2_24hr assay. It is designed to make measurements of cell phenotype, a form of morphology reporter, as detected with fluorescence intensity signals by HCS Fluorescent Imaging technology.Data from the assay component APR_HepG2_MitoMass_24hr was analyzed into 1 assay endpoint. This assay endpoint, APR_HepG2_MitoMass_24hr, was analyzed with bidirectional fitting relative to DMSO as the negative control and baseline of activity. Using a type of morphology reporter, gain or loss-of-signal activity can be used to understand changes in the signaling. Furthermore, this assay endpoint can be referred to as a primary readout, because this assay has produced multiple assay endpoints where this one serves a signaling function. To generalize the intended target to other relatable targets, this assay endpoint is annotated to the cell morphology intended target family, where the subfamily is organelle conformation.
Cells were treated with dimethyl sulfoxide (DMSO) as a solvent control at a final concentration of 0.5% v/v or with compounds in DMSO with a resulting final DMSO concentration of 0.5% v/v. Compound treatment was done at concentrations of 0.39, 0.78, 1.56, 3.12, 6.24, 12.5, 25, 50, 100, and 200 uM in duplicate on each plate. Cells were treated with compounds for 1, 24, or 72 hr. Carbonyl […] m-chloro-phenylhydrazone (CCCP) and taxol were used as positive controls for mitochondrial function and cytoskeletal stability, respectively; DMSO served as the negative control for this experiment. Cells were fixed by the direct addition of 50 uL formaldehyde in Hank's Balanced Salt Solution (HBSS) to a final concentration of 3.7%. After incubation in the fixation medium for 30 min at room temperature (293-298 K), cells were rinsed twice with HBSS and treated with cell permeabilization buffer (16 uL of 0.5% Triton X-100) for 10 min at room temperature (293-298 K) before labeling. For mitochondrial membrane potential and mitochondrial measurements, pre-fixed cells were incubated with 50 uL of MitoTracker Red CMXRos (Invitrogen) at a concentration of 250 nM for 30 min before fixation. In the remaining cases, post-fixed cells were labeled by incubation with a multiplexed mixture of primary antibodies in HBSS for 60 min at room temperature (293-298 K) to detect immunoreactivity of c-Jun (1:500), phospho-histone H3 (1:100), phospho-histone H2A.x (1:200), p53 (1:400), alpha-tubulin (1:200) and Hoechst 33342 (2 ug/mL). Cells were labeled for multiplexed imaging on two separate plates: a) Hoechst 33342, MitoTracker Red, phospho-histone H3, and alpha-tubulin, and b) Hoechst 33342, phospho-histone H2A.x, and c-Jun. A final rinse with HBSS (50 uL) was performed before analysis. The primary and secondary antibodies for the proteins were phospho-histone H3 (rabbit anti-phospho-histone H3 and FITC-donkey anti-rabbit IgG), phospho-histone H2A.x (mouse anti-phospho-histone H2A.x and FITC-donkey anti-mouse IgG), c-Jun (rabbit anti-phospho-c-Jun and Cy3-donkey anti-rabbit IgG), p53 (sheep anti-p53 and Cy5-donkey anti-sheep IgG), alpha-tubulin (mouse anti-alpha-tubulin and Cy5-donkey anti-mouse IgG). These antibodies are available as the CellCiphr HepG2 assay kit (Millipore).Digital images of each well were captured using a Cellomics ArrayScan VTI (Thermo Scientific Cellomics) (0.8 NA objective, 0.63x optical coupler, and XF-93 filter set) at 20x magnification. The images were acquired using the autofocus feature of the ArrayScan instrument, which entails the following steps. First, the camera focuses on channel 1 (Hoechst 33342), where nuclei are identified. Second, a Z offset of 1 um is used for capturing mitochondria (MitoTracker Red). […]
Take `CCOc1ccc(C(C)(C)COCc2cccc(Oc3ccccc3)c2)cc1`: the call was inactive.
As to `O=[N+]([O-])c1ccccc1`, the outcome was inactive.
In the case of `CC(Cl)(Cl)C(=O)O`, the call was inactive.
For `CCOP(=S)(Oc1ccc([N+](=O)[O-])cc1)c1ccccc1` (stereo not given), the outcome was inactive.
Still for that read-out and setting: the same measure for `CSC(C)(C)C=NO`: “inactive”.
In the case of `CCCCc1ccccc1`, the outcome was inactive.
For the compound `Cc1ccc(O)cc1C`, the compound was called inactive.
As for `Cc1cccc(N)c1`, the compound was called inactive.
As for `ClC(Cl)(Cl)c1ccccc1`, the call was inactive.
For the compound `[N-]=[N+]=[N-]`, the compound was called inactive.
In the case of `O=C(O)C1C(C(=O)O)C2(Cl)C(Cl)=C(Cl)C1(Cl)C2(Cl)Cl` (stereo not given), the compound was classed as inactive.
Take `O=C(O)C(Cl)Cl`: the compound was classed as inactive.
With `Nc1ccc2ccccc2c1`, the compound was classed as inactive.
The same measure, in the same setting: the same measure for `Cc1ccc(N)cc1N`: “inactive”.
In the case of `O=[N+]([O-])c1ccc(Cl)c(Cl)c1`, the call was inactive.
With `CC(C)(C)c1ccc(O)cc1`, the result was inactive.
With `CC(C)(C)OOC(C)(C)C`, the call was inactive.
With `Cc1ccc([N+](=O)[O-])cc1C`, the result was inactive.
In the case of `CCOP(=S)(OCC)SCSCC`, the compound was classed as inactive.
As for `COCCOCCO`, the result was inactive.
Turning to `c1cc2c3c(cccc3c1)CC2`, the call was inactive.
As to `CCC1(c2ccccc2)C(=O)N=C(O)NC1=O` (stereo not given), the call was inactive.
`OCC1CO1` (stereo not given): the compound was called inactive.
Still for that read-out and setting: next, `ClC(Cl)c1ccccc1`: “inactive”; `CC(Cc1ccc(OCC(=O)O)cc1)NCC(O)c1csc(C(F)(F)F)n1` (stereo not given): “inactive”.
As to `O=P1(N(CCCl)CCCl)NCCCO1` (stereo not given), the compound was called inactive.
`CCC(C)(C)c1ccc(O)cc1`: the call was inactive.
The AC50 is the concentration at which the activity in the assay is half-maximal. As for `ClC1=C(Cl)C2(Cl)C3C(Cl)C(Cl)CC3C1(Cl)C2(Cl)Cl` (stereo not given), the AC50 was 48.9 µM (active).
Consider `Nc1ccc(Cl)cc1`, for which the call was inactive.
Take `CCCN(CCC)c1c([N+](=O)[O-])cc(C(C)C)cc1[N+](=O)[O-]`: the AC50 is 42.9 µM (active).
As for `c1ccc(OP(Oc2ccccc2)Oc2ccccc2)cc1`, the compound was called inactive.
On to `CCCCN(CCCC)N=O`, for which the compound was classed as inactive.
As for `c1nc[nH]n1`, the result was inactive.
On to `O=P(Oc1ccccc1)(Oc1ccccc1)Oc1ccccc1`, for which the outcome was inactive.
`CCOC(=O)c1ccccc1C(=O)OCC`: the call was inactive.
With `CCN(CC)c1ccccc1`, the outcome was inactive.
On to `CCOS(=O)(=O)OCC`, for which the result was inactive.
Consider `Nc1cc2c3c(c1)C(c1ccccc1)=N[C@@H](NC(=O)c1cccnc1)C(=O)N3CC2`, for which the call was inactive.
For `CCCCN(CCCC)SN(C)C(=O)Oc1cccc2c1OC(C)(C)C2`, the AC50 was 92.7 µM (active).
In the case of `c1ccc2c(c1)Nc1ccccc1S2`, the outcome was inactive.
